From the supplement of paper PMC4466140

B1: unnamed (peptide)
chain: RRRIAYPFYPFKKLG

biological target: CaNbp2; experiment: SPOT peptide array binding signal intensity (averaged, normalized) (arbitrary units (background-subtracted, floor 0; scale differs between SH3 domains)); higher = stronger binding of the SH3 domain to the peptide
Procedure, shortened: (§1)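 To measure binding, SH3 domains from four yeast species were fused to GST, expressed in E. coli BL21(DE3) and purified on glutathione Sepharose. Each domain was incubated at 10 μg/ml overnight at 4°C on cellulose membranes with synthetic 15-mer peptides whose cysteines were replaced by serines. Anti-GST antibody, an HRP anti-mouse secondary and luminol were used for detection, and images were quantified with Genespotter. Reported binding signal is normalized, background-subtracted spot intensity averaged over replicates, in arbitrary units that differ between domains.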

Row | Binder | SPOT peptide array binding signal intensity
1 | B1 | 565

biological target: CaRvs167; experiment: as above
Procedure, shortened: as §1

Row | Binder | SPOT peptide array binding signal intensity
2 | B1 | 13.3

biological target: CaRvs167-3; experiment: as above
Procedure, shortened: as §1

Row | Binder | SPOT peptide array binding signal intensity
3 | B1 | 62.5

biological target: CaSho1; experiment: as above
Procedure, shortened: as §1

Row | Binder | SPOT peptide array binding signal intensity
4 | B1 | 486

biological target: CaSla1-D1-D2; experiment: as above
Procedure, shortened: as §1

Row | Binder | SPOT peptide array binding signal intensity
5 | B1 | ≤ 0

biological target: CaSla1-D3; experiment: as above
Procedure, shortened: as §1

Row | Binder | SPOT peptide array binding signal intensity
6 | B1 | 2.5

biological target: ScAbp1; experiment: as above
Procedure, shortened: as §1

Row | Binder | SPOT peptide array binding signal intensity
7 | B1 | 103

biological target: ScBbc1; experiment: as above
Procedure, shortened: as §1

Row | Binder | SPOT peptide array binding signal intensity
8 | B1 | ≤ 0

biological target: ScBem1-D1; experiment: as above
Procedure, shortened: as §1

Row | Binder | SPOT peptide array binding signal intensity
9 | B1 | 16

biological target: ScBzz1-D1; experiment: as above
Procedure, shortened: as §1

Row | Binder | SPOT peptide array binding signal intensity
10 | B1 | 6

biological target: ScBzz1-D2; experiment: as above
Procedure, shortened: as §1

Row | Binder | SPOT peptide array binding signal intensity
11 | B1 | 14

biological target: ScCyk3; experiment: as above
Procedure, shortened: as §1

Row | Binder | SPOT peptide array binding signal intensity
12 | B1 | 38.5

biological target: ScFus1; experiment: as above
Procedure, shortened: as §1

Row | Binder | SPOT peptide array binding signal intensity
13 | B1 | 230

biological target: ScHof1; experiment: as above
Procedure, shortened: as §1

Row | Binder | SPOT peptide array binding signal intensity
14 | B1 | 0.5

biological target: ScHse1; experiment: as above
Procedure, shortened: as §1

Row | Binder | SPOT peptide array binding signal intensity
15 | B1 | 1700

biological target: ScLsb1; experiment: as above
Procedure, shortened: as §1

Row | Binder | SPOT peptide array binding signal intensity
16 | B1 | 3.5

biological target: ScLsb2; experiment: as above
Procedure, shortened: as §1

Row | Binder | SPOT peptide array binding signal intensity
17 | B1 | 4

biological target: ScLsb3; experiment: as above
Procedure, shortened: as §1

Row | Binder | SPOT peptide array binding signal intensity
18 | B1 | 104

biological target: ScLsb4; experiment: as above
Procedure, shortened: as §1

Row | Binder | SPOT peptide array binding signal intensity
19 | B1 | 11

biological target: ScMyo3; experiment: as above
Procedure, shortened: as §1

Row | Binder | SPOT peptide array binding signal intensity
20 | B1 | 4

biological target: ScMyo5; experiment: as above
Procedure, shortened: as §1

Row | Binder | SPOT peptide array binding signal intensity
21 | B1 | ≤ 0

biological target: ScNbp2; experiment: as above
Procedure, shortened: as §1

Row | Binder | SPOT peptide array binding signal intensity
22 | B1 | 173

biological target: ScPex13; experiment: as above
Procedure, shortened: as §1

Row | Binder | SPOT peptide array binding signal intensity
23 | B1 | 0.5

biological target: ScRvs167; experiment: as above
Procedure, shortened: as §1

Row | Binder | SPOT peptide array binding signal intensity
24 | B1 | 13.3

biological target: ScSho1; experiment: as above
Procedure, shortened: as §1

Row | Binder | SPOT peptide array binding signal intensity
25 | B1 | 606

biological target: ScSla1-D1-D2; experiment: as above
Procedure, shortened: as §1

Row | Binder | SPOT peptide array binding signal intensity
26 | B1 | ≤ 0

biological target: ScSla1-D3; experiment: as above
Procedure, shortened: as §1

Row | Binder | SPOT peptide array binding signal intensity
27 | B1 | ≤ 0

biological target: SpAbp1-D1; experiment: as above
Procedure, shortened: as §1

Row | Binder | SPOT peptide array binding signal intensity
28 | B1 | 155

biological target: SpBbc1; experiment: as above
Procedure, shortened: as §1

Row | Binder | SPOT peptide array binding signal intensity
29 | B1 | 1

biological target: SpBzz1-D1; experiment: as above
Procedure, shortened: as §1

Row | Binder | SPOT peptide array binding signal intensity
30 | B1 | 37

biological target: SpBzz1-D2; experiment: as above
Procedure, shortened: as §1

Row | Binder | SPOT peptide array binding signal intensity
31 | B1 | ≤ 0

biological target: SpCyk3; experiment: as above
Procedure, shortened: as §1

Row | Binder | SPOT peptide array binding signal intensity
32 | B1 | ≤ 0

biological target: SpHof1; experiment: as above
Procedure, shortened: as §1

Row | Binder | SPOT peptide array binding signal intensity
33 | B1 | 37.5

biological target: SpHof1-2; experiment: as above
Procedure, shortened: as §1

Row | Binder | SPOT peptide array binding signal intensity
34 | B1 | 12.5

biological target: SpHof1-3; experiment: as above
Procedure, shortened: as §1

Row | Binder | SPOT peptide array binding signal intensity
35 | B1 | 225

biological target: SpHse1; experiment: as above
Procedure, shortened: as §1

Row | Binder | SPOT peptide array binding signal intensity
36 | B1 | 745

biological target: SpLsb1; experiment: as above
Procedure, shortened: as §1

Row | Binder | SPOT peptide array binding signal intensity
37 | B1 | 1.5

biological target: SpLsb4; experiment: as above
Procedure, shortened: as §1

Row | Binder | SPOT peptide array binding signal intensity
38 | B1 | 47

biological target: SpMyo1; experiment: as above
Procedure, shortened: as §1

Row | Binder | SPOT peptide array binding signal intensity
39 | B1 | 2.5

biological target: SpNbp2; experiment: as above
Procedure, shortened: as §1

Row | Binder | SPOT peptide array binding signal intensity
40 | B1 | 394

biological target: SpPex13; experiment: as above
Procedure, shortened: as §1

Row | Binder | SPOT peptide array binding signal intensity
41 | B1 | 5.5

biological target: SpRvs167; experiment: as above
Procedure, shortened: as §1

Row | Binder | SPOT peptide array binding signal intensity
42 | B1 | 7.33

biological target: SpSla1-D1-D2; experiment: as above
Procedure, shortened: as §1

Row | Binder | SPOT peptide array binding signal intensity
43 | B1 | ≤ 0

biological target: SpSla1-D3; experiment: as above
Procedure, shortened: as §1

Row | Binder | SPOT peptide array binding signal intensity
44 | B1 | 1.5
